This is a sample that favours compounds with a hit; in the whole collection about 1.8% have one here.
luminol inh ctr = quenches luminol chemiluminescence in Nox1 counter-screen; AID 1823; 16,000 tested, 0.4% active; HRP/luminol/H2O2 chemiluminescence counterscreen; inhibition, % at 6.7 µM; further: reference of the scale not given here
NOTCH agonist = NOTCH pathway agonism; NOTCH signaling luciferase reporter cells, luminescence; activation, % at 2.5 µM; 15,000 tested, 0.4% active; AID 434982; in the data active means activation above about 2.2%
OPRK1 antag MB = blocks the human kappa opioid receptor, Maybridge compounds | OPRK1 cells, antagonist mode, fluorescence readout | inhibition, % at 9 µM | 16,000 tested, 0.4% active | AID 652031; in the data active means inhibition above about 50%
TLR4-MyD88 inh = TLR4-MyD88 interaction inhibition; AID 811; inhibition, % at 10 µM; O00206; Cell-based TLR4-MyD88 binding inhibition assay; 16,000 tested, 0.06% active; in the data active means inhibition above about 45%
Nox1 inhibitor = inhibitors of human NADPH oxidase 1 (Nox1) | Q9Y5S8 | HT29 cells, luminol chemiluminescence ROS | inhibition, % at 6.7 µM | 16,000 tested, 0.81% active | AID 1792
Target sequence (Q9Y5S8 whole entry, looked up): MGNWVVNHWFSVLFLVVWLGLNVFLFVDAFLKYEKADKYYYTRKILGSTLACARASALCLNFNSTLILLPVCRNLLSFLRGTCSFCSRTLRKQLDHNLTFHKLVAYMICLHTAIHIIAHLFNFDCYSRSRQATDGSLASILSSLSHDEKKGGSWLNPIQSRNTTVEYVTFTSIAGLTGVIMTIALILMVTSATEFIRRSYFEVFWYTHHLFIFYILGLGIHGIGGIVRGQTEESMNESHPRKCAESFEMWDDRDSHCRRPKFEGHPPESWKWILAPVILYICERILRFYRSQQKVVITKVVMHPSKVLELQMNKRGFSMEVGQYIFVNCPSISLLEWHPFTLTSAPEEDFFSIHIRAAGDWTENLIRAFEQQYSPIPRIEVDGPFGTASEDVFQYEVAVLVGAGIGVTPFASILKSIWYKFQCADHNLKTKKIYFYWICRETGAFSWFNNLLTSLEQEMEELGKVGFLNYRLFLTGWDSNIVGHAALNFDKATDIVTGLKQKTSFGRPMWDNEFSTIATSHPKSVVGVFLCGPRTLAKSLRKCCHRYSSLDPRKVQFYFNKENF
Each line names hits and unclear results; the compound was inactive in the other large screens. Unless noted, no stated cut-off is given here; in the data, active means inhibition above about 75%; inactive means the rest.

Nc1nc(Nc2ccccc2)n[nH]1	Nox1 inhibitor 78 (no result: NOTCH agonist)
CCOC(=O)/C(C)=N/Nc1ccc(OC(F)(F)F)cc1	none
Cc1nnsc1-c1nnc(-c2ccccc2C(F)(F)F)o1	none
CC(=O)/C(C)=N/NC(=O)Cc1cccs1	none
O=c1cc(-c2ccccc2)c2ccccc2[nH]1	none
Cc1nnsc1C(=O)NNc1cc(Cl)ccc1Cl	Nox1 inhibitor 76
CSc1ccc(/C=C/c2onc(C)c2[N+](=O)[O-])s1	OPRK1 antag MB 106
COC(=O)c1ccsc1NC(=O)C1CCCCC1	none (no result: TLR4-MyD88 inh)
CCN(CC)c1ccc(NC(=O)C2CCCCC2)c(N(CC)CC)n1	Nox1 inhibitor 75
Cc1ccc(S(=O)(=O)NC(=O)Nc2c(C)n(C)n(-c3ccccc3)c2=O)cc1	Nox1 inhibitor 92
CC(=O)N[C@@H](Cc1ccccc1)C(=O)O	none
COc1nc(Nc2ccccc2)nc(OC)n1	none
C=CCNC(=S)NNC(=O)CSc1ccccc1[N+](=O)[O-]	none
O=C1c2ccccc2S(=O)(=O)N1CC1CC(c2ccccc2Cl)=NO1 (stereo not drawn)	none
COC(=O)c1sccc1NC(=S)NCCN1CCNC1=O	luminol inh ctr 99
CCn1nc(C)c(NC(=O)c2ccc(Cl)cc2)c1C(=O)OC	none
O=[N+]([O-])c1ccc(NC(=S)Nc2cccc(C(F)(F)F)c2)cc1	none
CC(=O)Nc1onc(C)c1-c1nc(-c2ccc(Cl)cc2Cl)cs1	OPRK1 antag MB 50
CCN(CC)c1ccc(NS(=O)(=O)c2ccc(F)cc2)cc1	Nox1 inhibitor 102
C=CCn1c(CSc2ccccc2[N+](=O)[O-])n[nH]c1=S	luminol inh ctr 80
Nc1nc2ccccc2c(=O)[nH]1	none
Cc1cc(-c2nc(-c3ccnn3S(=O)(=O)c3ccccc3)cs2)no1	none
CC(C)C(=O)NNc1nc2c(c(=O)n(C)c(=O)n2C)n1Cc1ccc(Cl)cc1	Nox1 inhibitor 100
CCOC(=O)c1nsc(/C(C)=N/Nc2ccccc2)c1N	Nox1 inhibitor 98
CN(C)c1cc(NC(=O)Nc2ccccc2)c2ccccc2n1	OPRK1 antag MB 57
O=C1C=C(CCCCCCC2=CC(=O)C(Br)=CC2=O)C(=O)C=C1Br	none
Cc1cccc(NNC(=O)C2CCC2)c1	luminol inh ctr 101
Cc1noc2[nH]cnc(=S)c12	none
Cn1nc(-c2ccccc2)c(O)c(N=Nc2ccccc2)c1=O	Nox1 inhibitor 97
S=c1[nH]nc(-c2ccncc2)n1Cc1ccccc1	none
Cc1cc(C(=O)NNc2cc(Cl)ccc2Cl)no1	Nox1 inhibitor 81
O=C(O)CSCC(=O)Nc1cccc(F)c1C(=O)O	none
N#Cc1cccnc1NNC(=O)COCC(=O)O	OPRK1 antag MB 83
CN(C)Nc1ccc([N+](=O)[O-])c(NN(C)C)c1C#N	Nox1 inhibitor 81
O=C(Nc1ccc(F)c(F)c1)C1CCC1	none
NC(=O)c1nnc2cc(-c3ccccc3)nn2c1-c1ccccc1Cl	none
Cc1noc(/C=C/c2ccco2)c1[N+](=O)[O-]	none
Nc1nc2[nH]c(=S)[nH]c2c(=O)[nH]1	Nox1 inhibitor 93
C=CCn1c(-c2ccccc2)n[nH]c1=S	luminol inh ctr 97
CCCc1cc(=O)[nH]c(SCC(=O)N2CCN(c3ccccc3)CC2)n1	none (no result: NOTCH agonist)
Clc1ccc(-c2ccon2)c(Cl)c1	none
COc1ccc(C(=O)c2ccc([N+](=O)[O-])cc2)cc1	none
O=[N+]([O-])c1cc(C(F)(F)F)cc([N+](=O)[O-])c1Sc1ncc2ccccn12	Nox1 inhibitor 102 (no result: NOTCH agonist)
COc1ccccc1NC(N)=S	NOTCH agonist 4.8
O=[N+]([O-])c1ccc(-c2cc3cc(Cl)ccc3o2)cc1	none
O=C1CNC(=S)N1Cc1ccccn1	none
CC1COC(c2cccc([N+](=O)[O-])c2)N1 (stereo not drawn)	OPRK1 antag MB 56
Cc1nc(Nc2ccc(Cl)cc2Cl)c(C#N)c(N(C)C)n1	none
C=CCNC(=S)NNC(=O)c1oc2nc(-c3ccc(Cl)cc3)cc(-c3ccccc3)c2c1N	OPRK1 antag MB 66
CN(C)c1ccc(NC(=O)Nc2cccs2)cc1	Nox1 inhibitor 92
O=c1[nH]n(CCO)c(=O)c2cccnc12	none
N/C(=N\NC(=O)c1cccc(C(F)(F)F)c1)c1ccc(C(F)(F)F)cn1	none
CSc1cc(-c2cccs2)[nH]c(=O)c1C#N	none
CN(C)c1ccc(/C=C/c2ccccc2)cc1	none
OC(CN1CCN(Cc2c(F)cccc2Cl)CC1)Cn1ccc2ccccc21 (stereo not drawn)	NOTCH agonist 2.7
COc1cccc(Cc2n[nH]c(=S)n2-c2ccc(Cl)cc2)c1	luminol inh ctr 99
COc1ccc(Oc2cccc(Cl)c2CNC(=O)CSCC(=O)O)cc1	none
Nc1nc(NCc2cccnc2)n[nH]1	Nox1 inhibitor 77
CSC1=NS(=O)(=O)c2c(C)nn(C)c2S1	Nox1 inhibitor 89
CCOC(=O)c1cn[nH]c1NC(=S)Nc1cccc(C(F)(F)F)c1	OPRK1 antag MB 83
CC(C)(C)OC(=O)NCc1n[nH]c(=S)n1-c1ccccc1	luminol inh ctr 97
COc1cccc(Cc2n[nH]c(=S)n2Cc2ccco2)c1	luminol inh ctr 99
O=C1CNC(=S)N1Cc1ccccc1Cl	NOTCH agonist 2.5
O=C1CCC2=C(CCCC2)N1c1ccccc1	TLR4-MyD88 inh 45
COCCCNC(=S)NNC(=O)CC#N	luminol inh ctr 98
COc1cccc(NC(=S)NNc2ccc([N+](=O)[O-])cc2)c1	Nox1 inhibitor 98
COc1c(Cl)cc(Cl)c(OC)c1C(=O)NNc1cc(Cl)ccc1Cl	none
O=C1C=C(SCC(=O)Nc2ccc(Cl)cc2Cl)SC(c2ccccc2Cl)C1 (stereo not drawn)	none
S=c1nc[nH]c2[nH]ncc12	luminol inh ctr 80
CCOC(=O)c1cc2nc3sccn3c2s1	none (no result: TLR4-MyD88 inh)
O=C(O)c1nccnc1C(=O)NCc1c(Cl)cccc1Oc1ccccc1	none
Cc1nnsc1-c1nnc(C2CCCCC2)o1	NOTCH agonist 3.8
O=C(O)C(F)(F)C(F)(F)C(=O)NCc1cccc(Cl)c1	OPRK1 antag MB 50
O=c1[nH]nc(N2CCSCC2)[nH]1	Nox1 inhibitor 89
Nc1nc(NCc2ccccn2)n[nH]1	Nox1 inhibitor 90
N/C(=N\OC(=O)c1cccc(C(F)(F)F)c1)C1CSCCS1 (stereo not drawn)	none (no result: NOTCH agonist)
Cc1cc(C)c2c(=O)[nH]sc2n1	NOTCH agonist 2.8
Oc1c(Cl)cc(Cl)cc1C1Nc2cc(Cl)c(C(F)(F)F)cc2N1 (stereo not drawn)	OPRK1 antag MB 57
Cc1noc(C)c1C(=O)NNc1cc(Cl)ccc1Cl	none
CCOC(=O)c1sc2nc(C)c(N=Nc3ccccc3)c(C)c2c1N	none
COC(=O)C(C(=O)OC)=C1C2CC3CC(C2)CC1C3	none
CCOC(=O)NNC(=S)Nc1ccccc1N1CCOCC1	luminol inh ctr 98
COc1cccc(C(=O)CSc2nsc(SCC(=O)c3cccc(OC)c3)c2C#N)c1	Nox1 inhibitor 88
N#Cc1c(NCc2cccs2)ccc([N+](=O)[O-])c1NCc1cccs1	none
NC(=O)C1CCN(S(=O)(=O)c2cc(Cl)sc2Cl)CC1	none
FC(F)(F)Oc1ccc(OCc2n[nH]c(=S)n2-c2ccc(Cl)cc2)cc1	none (no result: NOTCH agonist)
CCN(CC)c1ccc(N=C2C=CC(=O)c3ccccc32)c(C)c1	Nox1 inhibitor 99
O=[N+]([O-])c1ccc(S(=O)(=O)c2cc(Cl)ccc2Cl)[n+]([O-])c1	NOTCH agonist 3.6

High-throughput results (PubChem BioAssay)
